Inconclusive results are not listed. The source made the active and inactive calls. How the source made its calls, unless noted: active means hit-call score of the fitted dose curve at least 0.9, where 1 is the maximum; inconclusive means response in the unintended direction; inactive means score below 0.9.

Test [1] concerns the target Agonist Androgen Response Element (ARE), AR (gene 367) (UniProt P10275). As to the kind of experiment: OT_AR_ARELUC_AG_1440: Odyssey Thera (OT) 24-hour CHO-K1 Luciferase Assay for Agonist Androgen Response Element (ARE) (AID 2283379). The procedure, abridged: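 Readout: luciferase bioluminescence from CHO-K1 ARE-luc cells, measured 24 h post-dosing; agonism = increased mean luminescence vs DMSO controls, fitted in positive direction.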

Test [2] has as its target Estrogen receptor beta (Homo sapiens) (UniProt Q92731). Put plainly: OT_ER_ERbERb_1440: Odyssey Thera (OT) 24-hour HEK293T Protein-Complementation Assay for Estrogen Receptor-beta/-beta Homodimer (AID 2283380).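 Further: fluorescence gain from ER beta LBD homodimer complementation read by laser scanning cytometry; scored as signal increase over DMSO baseline for both agonists and antagonists.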 The procedure, abridged: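 Fluorescence increase, nuclear for agonists or whole-cell for antagonists, relative to DMSO vehicle, quantified by laser scanning cytometer after fixation and Draq5 staining. Readout from 24 h treatment of HEK293T cells carrying complementation-paired ER beta LBD (aa 310-547).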

Test [3] has as its target Estrogen receptor (Homo sapiens) (UniProt P03372). As to the kind of experiment: OT_ERa_GFPERaERE_0480: Odyssey Thera (OT) 8-hour HeLa Transcription Induction Assay for Estrogen Receptor (AID 2283381; active means hit-call score of the fitted dose curve at least 0.9, where 1 is the maximum; inactive means score below 0.9). The procedure, abridged:
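An 8 h HeLa transcription-induction format with a GFP reporter under ERE control, read by fluorescence microscopy; single endpoint fitted positively with DMSO as baseline.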

The target is the same in test [4]. Put plainly: OT_ERa_GFPERaERE_0120: Odyssey Thera (OT) 2-hour HeLa Transcription Induction Assay for Estrogen Receptor (AID 2283382). Summed up:
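Two-hour compound treatment of HeLa cells preceded microscopy imaging of an inducible fluorescent reporter. Image-based quantification gave one endpoint, analysed for signal increase relative to DMSO controls.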

Test [5] concerns the target Retinoic acid receptor RXR-alpha (Homo sapiens) (UniProt P19793). As to the kind of experiment: OT_NURR1_NURR1RXRa_1440: Odyssey Thera (OT) 24-hour HEK293T Protein Complementation Assay for Nurr1/retinoid X receptor (RXR) (AID 2283386). Summed up: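 Cell-based binding reporter: HEK293T cells, 24 h exposure, fluorescence-detected fragment complementation, DMSO as baseline.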

In test [6] the target is Peroxisome proliferator-activated receptor gamma (Homo sapiens) (UniProt P37231). As to the kind of experiment: OT_PPARg_PPARgSRC1_0480: Odyssey Thera (OT) 8-hour Protein-Complementation Assay for Peroxisome Proliferator-activated Receptor Gamma / SRC-1 Co-activator (AID 2283387). The procedure, abridged: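 Split-YFP (IFP1/IFP2) PPARg/SRC-1 reporter, HEK293T, 37 °C, 5% CO2; 8 h compound; formaldehyde fix + Draq5; high-content imaging, N/C ratio, ≥350 cells/image, positive direction vs DMSO.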
Peroxisome proliferator-activated receptor gamma (Homo sapiens), sequence (P37231 whole entry, looked up): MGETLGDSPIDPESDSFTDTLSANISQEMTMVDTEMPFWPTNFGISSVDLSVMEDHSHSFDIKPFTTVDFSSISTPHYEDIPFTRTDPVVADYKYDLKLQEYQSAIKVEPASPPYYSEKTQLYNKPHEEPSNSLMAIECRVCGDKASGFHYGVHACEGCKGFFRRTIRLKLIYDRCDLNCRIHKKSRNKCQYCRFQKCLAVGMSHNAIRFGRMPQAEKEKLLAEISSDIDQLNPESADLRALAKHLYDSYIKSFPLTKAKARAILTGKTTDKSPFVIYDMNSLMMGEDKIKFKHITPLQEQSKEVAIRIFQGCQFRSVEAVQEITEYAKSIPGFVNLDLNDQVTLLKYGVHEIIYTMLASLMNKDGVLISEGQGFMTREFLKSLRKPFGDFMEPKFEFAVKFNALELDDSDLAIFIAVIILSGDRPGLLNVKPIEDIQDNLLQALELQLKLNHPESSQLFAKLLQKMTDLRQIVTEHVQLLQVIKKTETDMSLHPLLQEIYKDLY

Test [7] shares this target. Put plainly: OT_PPARg_PPARgSRC1_1440: Odyssey Thera (OT) 24-hour Protein-Complementation Assay for Peroxisome Proliferator-activated Receptor Gamma/ SRC-1 Co-activator (AID 2283388). The procedure, abridged: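 HEK293T cells transiently transfected with PPARg and SRC-1 fused via (Gly4Ser)2 linker to split Venus YFP fragments (IFP1/IFP2) were dosed 24 h; fixed, Draq5-stained, imaged at 488/635 nm; nuclear/cytoplasmic fluorescence ratio scored versus DMSO baseline, gain-of-signal.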

The target of test [8] is Retinoic acid receptor RXR-alpha (Homo sapiens) (UniProt P19793). As to the kind of experiment: OT_NURR1_NURR1RXRa_0480: Odyssey Thera (OT) 8-hour HEK293T Protein Complementation Assay for Nurr1/retinoid X receptor (RXR) (AID 2283385). Summed up: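 Gain in fluorescent complementation signal over DMSO, measured 8 hours after chemical dosing of human kidney HEK293T cells, indicated enhanced Nurr1–RXRα association.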
Retinoic acid receptor RXR-alpha (Homo sapiens), sequence (P19793 whole entry, looked up, the tested form may be a part): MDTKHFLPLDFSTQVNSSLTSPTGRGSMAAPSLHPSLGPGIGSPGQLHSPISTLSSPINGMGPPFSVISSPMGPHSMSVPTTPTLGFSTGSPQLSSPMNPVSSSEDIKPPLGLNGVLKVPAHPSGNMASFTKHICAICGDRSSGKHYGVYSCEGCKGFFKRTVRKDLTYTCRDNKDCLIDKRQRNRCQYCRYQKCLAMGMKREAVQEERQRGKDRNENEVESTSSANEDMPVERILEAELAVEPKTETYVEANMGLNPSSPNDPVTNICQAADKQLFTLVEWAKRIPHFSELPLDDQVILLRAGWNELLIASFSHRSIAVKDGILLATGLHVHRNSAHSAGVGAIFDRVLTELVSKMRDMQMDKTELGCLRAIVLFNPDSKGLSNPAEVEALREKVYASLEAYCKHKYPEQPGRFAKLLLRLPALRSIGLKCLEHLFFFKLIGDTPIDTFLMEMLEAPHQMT

For test [9], the target named is Bile acid receptor (Homo sapiens) (UniProt Q96RI1). Put plainly: OT_FXR_FXRSRC1_0480: Odyssey Thera (OT) 8-hour HEK293T Protein-Complementation Assay for Farnesoid X receptor/SRC-1 Co-activator (AID 2283383). The procedure, abridged: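 Readings were taken 8 h after dosing HEK293T cells in a split-reporter complementation format pairing FXR with SRC-1. Increased fluorescence relative to DMSO-treated wells defined activity.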
Bile acid receptor (Homo sapiens), sequence (Q96RI1 whole entry, looked up): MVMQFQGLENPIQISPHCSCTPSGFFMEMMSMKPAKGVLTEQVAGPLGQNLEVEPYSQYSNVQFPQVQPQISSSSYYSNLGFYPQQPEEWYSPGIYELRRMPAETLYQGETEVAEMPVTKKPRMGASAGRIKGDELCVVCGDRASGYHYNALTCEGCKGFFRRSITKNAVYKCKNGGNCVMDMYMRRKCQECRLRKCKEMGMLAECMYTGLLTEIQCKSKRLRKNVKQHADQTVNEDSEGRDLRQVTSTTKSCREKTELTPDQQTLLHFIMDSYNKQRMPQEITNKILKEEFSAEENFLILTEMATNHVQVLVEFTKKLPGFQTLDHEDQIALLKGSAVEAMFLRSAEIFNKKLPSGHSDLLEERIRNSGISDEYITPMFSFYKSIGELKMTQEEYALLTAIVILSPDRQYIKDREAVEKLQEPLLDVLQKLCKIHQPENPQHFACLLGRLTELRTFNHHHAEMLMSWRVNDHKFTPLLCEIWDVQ

For test [10] the target is unchanged. Put plainly: OT_FXR_FXRSRC1_1440: Odyssey Thera (OT) 24-hour HEK293T Protein-Complementation Assay for Farnesoid X receptor/SRC-1 Co-activator (AID 2283384). The procedure, abridged:
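Single endpoint, analysed for increased fluorescence against DMSO controls. HEK293T cells carrying FXR and SRC-1 linked to complementary reporter halves were exposed to chemicals for 24 h before reading.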

A short description of test [11]: CEETOX_H295R_11DCORT: CeeTox H295R High-throughput Steroidogenesis Assay for 11-Deoxycortisol (11DCORT) (AID 2283432; active means hit-call score of the fitted dose curve at least 0.9, where 1 is the maximum; inactive means score below 0.9). The note with it: actives raise or lower the signal. Summed up:
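Steroidogenesis in human H295R cells: 48 h chemical exposure after forskolin priming, 11-deoxycortisol measured by LC-MS/MS.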

Test [12] in a line: CEETOX_H295R_OHPREG: CeeTox H295R High-throughput Steroidogenesis Assay for OH-Pregnenolone (OHPREG) (AID 2283434; active means hit-call score of the fitted dose curve at least 0.9, where 1 is the maximum; inactive means score below 0.9). The note with it: actives raise or lower the signal. Summed up:
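Secreted 17alpha-hydroxypregnenolone measured by HPLC-MS/MS after liquid-liquid extraction. Human adrenal H295R cells received 48 h forskolin (10 uM) stimulation before 48 h chemical exposure at 0.1% final DMSO; MTT viability in same wells; bidirectional fit against DMSO.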

A short description of test [13]: CEETOX_H295R_OHPROG: CeeTox H295R High-throughput Steroidogenesis Assay for OH-Progesterone (OHPROG) (AID 2283435; active means hit-call score of the fitted dose curve at least 0.9, where 1 is the maximum; inactive means score below 0.9). The note with it: actives raise or lower the signal. Summed up:
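Human adrenocortical H295R cells, passage 10 or lower, were treated with chemical for 48 h after forskolin priming, and hormone output in the medium was quantified by LC-MS/MS.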

Test [14] in a line: CEETOX_H295R_CORTIC: CeeTox H295R High-throughput Steroidogenesis Assay for Corticosterone (CORTIC) (AID 2283437; active means hit-call score of the fitted dose curve at least 0.9, where 1 is the maximum; inactive means score below 0.9). The note with it: actives raise or lower the signal. The procedure, abridged:
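Medium corticosterone was quantified by tandem mass spectrometry following 48 hours of chemical exposure (0.1% DMSO) in human H295R cells previously stimulated 48 hours with 10 uM forskolin. Viability checked by MTT; chemicals diluted and retested when viability fell below 70%.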

Test [15] is described as follows: CEETOX_H295R_ESTRADIOL: CeeTox H295R High-throughput Steroidogenesis Assay for Estradiol (AID 2283440; active means hit-call score of the fitted dose curve at least 0.9, where 1 is the maximum; inactive means score below 0.9;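 further: estradiol secreted into medium quantified by LC-MS/MS after dansyl derivatisation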). The note with it: actives raise or lower the signal. Summed up: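 H295R adrenocortical cells were prestimulated with 10 uM forskolin for 48 h, then exposed to test chemical in 0.1% DMSO for 48 h. Medium estradiol was extracted with MTBE, dansyl-derivatized and quantified by HPLC-MS/MS; bidirectional fit versus DMSO.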

Test [16] in a line: CEETOX_H295R_ESTRONE: CeeTox H295R High-throughput Steroidogenesis Assay for Estrone (AID 2283441; active means hit-call score of the fitted dose curve at least 0.9, where 1 is the maximum; inactive means score below 0.9;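 further: estrone secreted into medium measured by LC-MS/MS after dansyl derivatization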). The note with it: actives raise or lower the signal. The procedure, abridged: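 Forskolin-stimulated H295R cells are treated 48 h with chemical, and estrone in the medium is measured by LC-MS/MS. Activity is fitted in both directions relative to DMSO controls, with chemicals diluted until MTT viability reaches at least 70%.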

A short description of test [17]: CEETOX_H295R_PROG: CeeTox H295R High-throughput Steroidogenesis Assay for Progesterone (PROG) (AID 2283442; active means hit-call score of the fitted dose curve at least 0.9, where 1 is the maximum; inactive means score below 0.9). The note with it: actives raise or lower the signal. Summed up: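 H295R human adrenal cells were prestimulated with 10 uM forskolin for 48 h, then exposed to test chemical (0.1% DMSO final) for 48 h. Medium progesterone was MTBE-extracted and quantified by HPLC-MS/MS, with bidirectional fitting against DMSO.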

Estrogen receptor (Homo sapiens), sequence (P03372 whole entry, looked up): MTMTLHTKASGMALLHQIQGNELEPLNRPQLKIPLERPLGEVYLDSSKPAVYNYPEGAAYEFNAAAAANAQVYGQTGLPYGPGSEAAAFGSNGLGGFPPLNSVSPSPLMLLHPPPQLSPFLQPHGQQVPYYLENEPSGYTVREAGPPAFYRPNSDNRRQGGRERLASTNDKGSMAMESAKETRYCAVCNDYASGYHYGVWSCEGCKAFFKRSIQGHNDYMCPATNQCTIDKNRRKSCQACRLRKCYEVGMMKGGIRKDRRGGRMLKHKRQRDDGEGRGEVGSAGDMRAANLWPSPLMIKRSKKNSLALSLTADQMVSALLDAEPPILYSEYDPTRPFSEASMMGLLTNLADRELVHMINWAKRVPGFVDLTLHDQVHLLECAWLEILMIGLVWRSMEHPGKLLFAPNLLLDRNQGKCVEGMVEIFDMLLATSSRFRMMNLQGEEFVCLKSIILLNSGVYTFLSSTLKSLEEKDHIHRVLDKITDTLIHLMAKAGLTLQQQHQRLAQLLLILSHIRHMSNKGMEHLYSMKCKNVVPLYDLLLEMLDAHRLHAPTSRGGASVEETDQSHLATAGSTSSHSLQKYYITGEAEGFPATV
Agonist Androgen Response Element (ARE), AR (gene 367), sequence (P10275 whole entry, looked up): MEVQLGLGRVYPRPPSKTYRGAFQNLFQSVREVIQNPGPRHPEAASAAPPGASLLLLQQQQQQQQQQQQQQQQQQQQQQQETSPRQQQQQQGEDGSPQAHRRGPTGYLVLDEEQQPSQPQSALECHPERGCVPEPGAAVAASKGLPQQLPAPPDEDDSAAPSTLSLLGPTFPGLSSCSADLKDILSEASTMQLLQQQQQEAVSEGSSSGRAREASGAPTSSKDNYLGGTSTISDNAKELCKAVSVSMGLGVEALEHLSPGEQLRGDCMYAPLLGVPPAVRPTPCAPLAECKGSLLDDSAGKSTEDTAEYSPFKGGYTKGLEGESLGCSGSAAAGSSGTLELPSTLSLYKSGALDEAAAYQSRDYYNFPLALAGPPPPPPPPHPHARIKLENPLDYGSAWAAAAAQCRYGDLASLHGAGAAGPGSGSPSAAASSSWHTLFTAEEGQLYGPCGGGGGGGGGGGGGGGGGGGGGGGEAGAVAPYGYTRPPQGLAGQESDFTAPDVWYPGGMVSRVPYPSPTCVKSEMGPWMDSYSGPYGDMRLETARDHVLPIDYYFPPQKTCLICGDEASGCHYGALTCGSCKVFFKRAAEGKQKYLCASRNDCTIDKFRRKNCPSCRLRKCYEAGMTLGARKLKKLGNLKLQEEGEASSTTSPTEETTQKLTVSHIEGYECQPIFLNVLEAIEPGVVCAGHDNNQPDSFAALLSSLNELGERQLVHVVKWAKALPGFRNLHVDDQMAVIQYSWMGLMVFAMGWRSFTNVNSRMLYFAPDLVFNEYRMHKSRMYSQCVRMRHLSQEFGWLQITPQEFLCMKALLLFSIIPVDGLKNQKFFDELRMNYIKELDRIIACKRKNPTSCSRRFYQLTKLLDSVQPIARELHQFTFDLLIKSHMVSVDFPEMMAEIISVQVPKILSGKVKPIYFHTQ
Estrogen receptor beta (Homo sapiens), sequence (Q92731 whole entry, looked up, the tested form may be a part): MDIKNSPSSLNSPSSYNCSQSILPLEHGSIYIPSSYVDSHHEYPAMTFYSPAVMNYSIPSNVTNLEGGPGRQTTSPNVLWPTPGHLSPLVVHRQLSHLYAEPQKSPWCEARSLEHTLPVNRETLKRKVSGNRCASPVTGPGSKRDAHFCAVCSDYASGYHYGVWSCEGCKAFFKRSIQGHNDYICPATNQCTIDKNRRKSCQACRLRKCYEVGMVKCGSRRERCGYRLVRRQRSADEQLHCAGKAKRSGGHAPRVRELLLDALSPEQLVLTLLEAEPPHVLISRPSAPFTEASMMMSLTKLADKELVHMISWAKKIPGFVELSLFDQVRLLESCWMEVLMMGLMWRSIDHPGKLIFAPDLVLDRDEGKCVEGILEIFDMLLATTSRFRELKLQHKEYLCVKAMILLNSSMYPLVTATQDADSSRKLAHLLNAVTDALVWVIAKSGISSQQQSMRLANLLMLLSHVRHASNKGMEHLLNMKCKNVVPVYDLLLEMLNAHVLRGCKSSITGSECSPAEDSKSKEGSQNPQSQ

Consider `COc1cc(O)c(C(=O)c2ccccc2)cc1S(=O)(=O)O`, for which the outcome in test [1], in test [2], in [3], in test [4], in test [5] and in test [6] was inactive. In addition, the compound was classed as inactive in test [7].

For the compound `CC1(C)[C@@H]2CC[C@@]1(C)C(=O)C2`, the outcome in test [2], in test [3], in [4] and in [8] was inactive.

`C=CCOC(=O)c1ccc(C(=O)OCC=C)c(C(=O)OCC=C)c1`: the compound was classed as inactive in test [2], in [3], in test [4], in test [8], in test [6] and in [7].

As for `CCCCC(CC)COC(=O)/C=C/c1ccc(OC)cc1` (configuration not stated), the compound was classed as inactive in [1], in test [3], in [4], in [8] and in test [7].

Consider `CCCCNC(=S)NCCCC`, for which the outcome in test [2], in [3], in test [4], in test [9], in test [10] and in test [8] was inactive. Besides, the outcome in [5], in test [6] and in test [7] was inactive.

`Cc1c(C(=O)c2c[nH]n(C)c2=O)ccc(S(C)(=O)=O)c1C1=NOCC1`: the compound was classed as inactive in [1], in test [2], in [3], in test [4], in test [8] and in [5]. Also, the call in test [6] and in test [7] was inactive.

As to `CCCCC(C=O)CC` (configuration not stated), the result in test [2], in [3], in test [4], in [9], in [6] and in test [7] was inactive.

Turning to `CCCCCCOC(=O)CCCCC(=O)OCCCCCC`, the outcome in test [2], in [3], in test [4], in test [9], in [10] and in test [5] was inactive. For the same compound, the outcome in test [6] and in [7] was inactive.

`CCCCCCCO`: the compound was called inactive in test [2], in test [3], in [4], in test [8], in test [5] and in test [6]. Further, the compound was classed as inactive in [7].

For `CC(C)c1ccc(O)c(C(C)C)c1`, the call in test [2], in [3], in test [4], in test [8], in test [6] and in test [7] was inactive.

In the case of `CCCCC(CC)COS(=O)(=O)O` (configuration not stated), the result in test [2], in test [3], in test [4] and in [9] was inactive.

As for `CCCCCCCCCC[N+](C)(CCCCCCCCCC)CCC[Si](OC)(OC)OC`, the call in test [2], in test [6] and in [7] was inactive. For the same compound, the AC50 (commonly the concentration giving half of the maximal activity seen) in test [3] is 24.1 µM (active); in test [4] it was 81.9 µM (active); in [8], 11.7 µM (active); in test [5], 11.6 µM (active).

With `CCN1CN(CC)CN(CC)C1`, the call in [2], in [3], in test [4], in [9], in [10] and in [8] was inactive. In addition, the compound was called inactive in test [6], in [7], in [11], in test [12], in [13] and in test [14]. For the same compound, the compound was called inactive in [15], in test [16] and in test [17].
